Source: PubChem BioAssay (National Center for Advancing Translational Sciences (NCATS))
HT1080 IDH1KD tx – qHTS for induction of synthetic lethality in tumor cells producing 2HG: qHTS for the HT-1080-IDH1KD cell line | HT-1080 IDH1 knockdown viability, ATP luminescence, 48 h | Potency, µM (doses to about 46.1 µM), for inactives: at the top dose activity, negative = toxicity, actives largely listed as cytotoxic | 360,000 compounds, 2% hits;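 also: potency is read from the fitted curve at half-maximal effect; 0% = DMSO wells and -100% = cell-free medium wells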
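% activity derives from luminescence (CellTiter-Glo), normalised to DMSO and no-cell wells. HT-1080-IDH1KD cells, 750/well, had 48 h compound exposure at 37 °C.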
DT40 TDP1 CPT – qHTS for Inhibitors of human tyrosyl-DNA phosphodiesterase 1 (TDP1): qHTS in cells in presence of CPT; AID 686979, 2013; 420,000 compounds, 12% hits; chicken DT40 Tdp1-/-;hTDP1 cells + 20 nM CPT, ATP luminescence, 48 h; Potency, µM (doses to about 46.2 µM), without a hit: at the top dose activity change, negative = growth inhibition, hits mostly inhibitors; also: potency is read from the fitted curve at half-maximal effect; nearly all actives have a fitted effect of over 55% in size
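Cell growth measured by CellTiter-Glo luminescence after a minimum 48 h, 37 C compound exposure with 20 nM CPT in Tdp1-knockout DT40 cells stably expressing hTDP1, seeded 400/well; qHTS titration format.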
IL1B secr inh – qHTS for Inhibitors of Inflammasome Signaling: IL-1-beta AlphaLISA Primary Screen; 360,000 compounds, 4.7% hits; THP-1 LPS/ATP IL-1B secretion, AlphaLISA, 16 h; hits give low values; activity change, % at 57.5 µM; in the data active = activity change below about -50%; inconclusive = mostly about -30% to -49%
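Secreted IL-1B measured by AlphaLISA bead assay after 16 h compound exposure of THP-1 cells; compounds (final up to 57.5 uM) added 1 h before LPS (250 ng/mL) and ATP (1.25 mM) stimulation; lower signal means less secretion.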
ELG1 DNA repair – qHTS screen for small molecules that inhibit ELG1-dependent DNA repair in human embryonic kidney (HEK293T) cells expressing luciferase-tagged ELG1; HEK293T ELG1-luciferase reporter, luminescence, 16 h; DNA damage induced by 5-fluorouridine; Potency, µM (titrated, usually from 46.1 µM), for the others: at the top dose activity change, negative = inhibition, most hits filed as inhibitors; 330,000 compounds, 2.3% hits; AID 504467, 2011; also: potency is read from the fitted curve at half-maximal effect; nearly all actives have a fitted effect of over 55% in size
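Reporter activity after DNA damage by 5-fluorouridine is monitored. Compound-treated cells incubate 16 hr at 37 °C, then ONE-Glo is added for 30 min before luminescence reading.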
HT1080-NT tox – qHTS for induction of synthetic lethality in tumor cells producing 2HG: qHTS for the HT-1080-NT fibrosarcoma cell line; HT-1080-NT fibrosarcoma viability, CellTiter-Glo ATP luminescence, 48 h; AID 686970, 2013; Potency, µM (top dose mostly 46.1 µM), for inactives: at the highest dose activity, negative = less viability, most hits filed as cytotoxic; 360,000 compounds, 1.6% hits;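 also: NT is the 2HG producing partner of a matched IDH1 knockdown line; potency is read from the fitted curve at half-maximal effect; 0% = DMSO-treated cells and -100% = media-only wells without cells; nearly all actives have a fitted effect of over 55% in size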
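750 cells/well, RPMI + 5% FBS; 2 h settle, compound pin-transfer, 48 h at 37 degrees C. CellTiter-Glo 10 min RT, luminescence. Normalized to DMSO and media-only wells.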
TDP1 cell noCPT – qHTS for Inhibitors of human tyrosyl-DNA phosphodiesterase 1 (TDP1): qHTS in cells in absence of CPT | 420,000 compounds, 15% hits | DT40 Tdp1-/- hTDP1 cells, no CPT, ATP luminescence, 48 h | Potency, µM (top dose mostly 46.2 µM), inactives show at the highest dose activity change, negative = growth inhibition, most hits filed as inhibitors | AID 686978, 2013; also: potency is read from the fitted curve at half-maximal effect; nearly all actives have a fitted effect of over 55% in size
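DT40 Tdp1-/-;hTDP1 cells, no CPT (DMSO vehicle only), 400 cells/well; compounds pin-transferred; ≥48 hr, 37 °C; CellTiter-Glo 30 min RT dark, luminescence read.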
The depositor's hits bear a star; ? = inconclusive; / = no result given; [ ] = another dose, or the depositor's remark. Shown are actives, neighbours in structure and some others; about 19% of the full set was active somewhere. Unless noted, calls follow the shape of the dose curve; as a rule, active = well fitted curve in the direction sought with a large enough effect; inconclusive = small, poorly fitted or top-dose-only effect, or another doubt; inactive = no such curve, though single readings can be large; an effect the other way counts as inactive or inconclusive. Unless noted, % is scaled to controls: 0 for no effect and ±100 for the full control effect.

SMILES | HT1080 IDH1KD tx | DT40 TDP1 CPT | IL1B secr inh | ELG1 DNA repair | HT1080-NT tox | TDP1 cell noCPT
Cc1ccc(-n2nc(C(=O)N(C)c3ccccc3Cl)c3c4ccccc4n(C)c3c2=O)cc1 | / | 18µM* | / | / | / | 13µM*
N/C(=N\c1nc2ccccc2o1)NC(=O)c1ccccc1Br | 2% | ? | 34 | ? | 14% | 16µM*
CCOC(=O)c1cnc(-n2nc(C)cc2C)nc1Nc1ccccc1OC | / | / | / | 11% | / | /
CC1=C(C(=O)N(C(C)C)C(C)C)CC(CC(=O)NCc2ccco2)C(=O)N1Cc1ccc(F)cc1 (stereo not drawn) | 11% | -7% | -14 | / | 14% | -20%
COc1ccccc1-c1cc(NC=O)c2ncc(-c3ccc(S(C)(=O)=O)cc3)n2c1 | -29% | 12µM* | ? | / | -15% | 9.2µM*
O=C(COc1ccccc1F)Nc1c2c(nn1-c1ccccc1)CS(=O)(=O)C2 | -3% | 3% | 0 | 4% | 0% | 13%
COc1cccc(C(=O)C2CN(c3ccccc3)CC2c2ccc(Cl)cc2)c1 (stereo not drawn) | ? | ? | ? | 12% | -11% | -18%
COc1ccc(C#Cc2c(-c3ccsc3)oc3ccc(-c4cc(OC)c(OC)c(OC)c4)cc23)cc1 | -2% | -9% | 19 | / | -2% | -9%
CCC(C)NC(=O)CSc1nnc(-c2ccc(Cl)cc2)n1N (stereo not drawn) | -2% | -11% | 21 | -3% | 1% | -22%
O=C(CNc1cc(S(=O)(=O)N2CCCC2)ccc1OCC(F)(F)F)Nc1ccc(SC(F)F)cc1 | -27% | 1.8µM* | -68* | ? | -27% | 3.7µM*
O=C1c2ccccc2C(=O)N1CCc1c(-c2ccccc2)[nH]c2ccccc12 | ? | ? | ? | / | -28% | 15µM*
COc1ccc2c(O)c(-c3c(C)cc(C)cc3C)c(=O)[nH]c2c1 | 3% | 1% | / | / | 21% | ?
Fc1ccc(N2CCN(c3ncnc4[nH]ncc34)CC2)cc1 | / | -28% | / | / | / | -22%
C=CCN(C)CC/C=C1\c2ccccc2CSc2ccccc21 | -26% | ? | -18 | -9% | ? | ?
CC1CC(N(C(=O)c2ccccc2Cl)c2ccccc2)c2ccccc2N1 (stereo not drawn) | 23µM* | 7.3µM* | 22 | ? | 23µM* | 5.8µM*
Nc1nc2c(ncn2C2C[C@H](O)[C@@H](CO)O2)c(=O)[nH]1 (stereo partly drawn) | ? | 10µM* | 10 | -14% | ? | 6.5µM*
COc1ccc(N2CCC(CNC(=O)Nc3ccc(C)c(C)c3)C2)cc1 (stereo not drawn) | -5% | -23% | -10 | 0% | -3% | ?
Cc1cnn(C(=S)NCCc2ccccc2)c1 | 23% | ? | -29 | ? | ? | ?
COc1ccc(OC)c(C2CC(=O)c3c([nH]c(C(=O)OC4CCC(C)CC4)c3C)C2)c1 (stereo not drawn) | / | 15µM* | / | / | / | 8.2µM*
c1ccc(COc2cccc(-c3cc4nc(NCCN5CCOCC5)ccn4n3)c2)cc1 | ? | 26µM* | -19 | / | 15µM* | 13µM*
c1ccc(Nc2nc(NCCN3CCOCC3)nc(Nc3ccccc3)n2)cc1 | ? | ? | -7 | -23% | ? | ?
O=C(CCSCc1ccccc1F)N1CCN(c2ccc(F)cc2)CC1 | / | ? | / | / | / | 26µM*
CCOC(=O)N1CCc2c(sc3c2c(=O)n(Cc2ccccc2)c(=O)n3Cc2cc(C)ccc2C)C1 | / | -1% | / | / | / | 7%
O=C(CCS(=O)(=O)c1ccc(F)cc1)Nc1nc(-c2ccncc2)cs1 | 0% | 13µM* | ? | 5% | -16% | 9.2µM*
CC(=O)/C(N=Nc1cc2c(cc1[N+](=O)[O-])OCCO2)=C(\C)O | -15% | ? | 29 | -4% | -12% | 26µM*
SMILES | HT1080 IDH1KD tx | DT40 TDP1 CPT | IL1B secr inh | ELG1 DNA repair | HT1080-NT tox | TDP1 cell noCPT
Cc1c(NC(=O)c2cc(-n3cnnc3)ccc2Cl)cccc1-c1nc2ccccc2s1 | ? | -25% | 43 | ? | -17% | ?
C#CCOCCOCCOCCNc1nc(N2CCN(C(=O)[C@H]([C@@H](C)CC)n3cc([C@@H](N)CC(C)C)nn3)CC2)nc(N2CCN(C(=O)[C@H]([C@@H](C)CC)n3cc([C@@H](N)CC(C)C)nn3)CC2)n1 | 3% | 15µM* | -15 | 17% | 1% | ?
O=c1c2ccccc2nc(-c2ccco2)n1CCCn1ccnc1 | -19% | -25% | 16 | ? | 0% | -7%
CC(C)(C)n1nnnc1C(c1ccccc1)N1CCN(C/C=C/c2ccccc2)CC1 (stereo not drawn) | -24% | ? | -8 | / | -28% | ?
O=C(CCCN1C(=O)c2ccccc2C1=O)NCc1ccc(F)cc1 | 13% | 7% | 5 | 0% | 7% | 2%
O=C(Nc1ccc(F)c(Cl)c1)c1cc(C2CCCCN2C(=O)CCCc2ccccc2)on1 (stereo not drawn) | -4% | ? | -7 | / | -1% | 18µM*
COc1ccccc1/C=C1\Oc2cc(OC(=O)N3CCOCC3)ccc2C1=O | 0% | 15µM* | -9 | 35% | -5% | 23µM*
O=C1c2[nH]nc(-c3ccccc3O)c2C(c2cccc(Br)c2)N1Cc1ccncc1 (stereo not drawn) | / | 2.9µM* | / | / | / | 1.2µM*
COc1ccc(NC(=O)CN(C)CC(=O)Nc2sc3c(c2C#N)CCC3)cc1 | -3% | -24% | -27 | ? | -6% | -14%
CN(CC(=O)Nc1c(Cl)cccc1Cl)C(=O)CNC(=O)c1sc2ccccc2c1Cl | 0% | ? | 59 | / | 0% | ?
COCCCNC(=O)c1c(N)n(-c2ccccc2)c2nc3ccccc3nc12 | -13% | ? | ? | ? | 0% | 18µM*
CCOC(=O)c1cccc(NC(=O)CN2C(=O)CC(C)(C)Sc3ccccc32)c1 | / | 21µM* | / | / | / | ?
Cc1cccc2cc(CN(Cc3ccccc3)Cc3nnnn3Cc3ccccc3)c(=O)[nH]c12 | / | ? | / | / | / | 13µM*
